The nature of test [1]: stimulators of insulin release from INS-1E, primary screen, cell-based, 5 mM glucose, NPC library (AID 1117329;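 active = compound raises insulin release from rat beta cells at 5 mM glucose, no numeric limit stated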). The note with it: rat INS-1E insulin secretion, at 10 µM, stronger effect = higher value.
Test [2] can be described thus: growth inhibition of GSK3B-pretreated HCT116 cells – cell-based, CellTiter-Glo, 0.2 to 20 µM (AID 1117336;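 active = compounds lowering colon cancer cell viability after pretreatment blocking the GSK3B kinase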). The note with it: HCT116 viability after GSK3B inhibitor, at 20 µM, stronger effect = higher value. (In general: In ATP-based viability assays light output follows the ATP content of the culture.)
A short description of test [3]: inhibition of endothelial tube formation, primary screen, imaging, VEGF stimulated, CD31 staining, tube area, NPC library (AID 1117340;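 active = compound that reduces growth-factor-driven endothelial tube area in a mixed cell culture, no cutoff stated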). The note with it: VEGF-stimulated ADSC/ECFC co-culture, at 10 µM, stronger effect = higher value.
Test [4] can be described thus: glucagon-like peptide 1 release enhancers, primary assay, NCI-H716 cell line, NPC library (AID 1117341;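 active = compound raises GLP1 secretion from the human gut endocrine cells, with no numeric limit stated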). The note with it: NCI-H716 cells, at 10 µM, stronger effect = higher value.
A short description of test [5]: HCT116 colon cancer cell growth inhibition, primary screen, CellTiter-Glo luminescence, NPC library (AID 1117342;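 active = compounds that lower survival of HCT116 colon cancer cells in the luminescence readout, no numeric limit stated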). The note with it: at 20 µM (top of the series).
A short description of test [6]: CellTiter-Glo luminescent readout of SW480 viability loss, NPC library primary (AID 1117343;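 active = compounds that lower viability of the colon cancer cells in the luminescence readout, with no numeric limit stated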). The note with it: CellTiter-Glo luminescence; at 20 µM (top of the series).
Test [7] can be described thus: decreased DLD-1 cellular survival, CellTiter-Glo luminescent readout, NPC compound collection, primary HTS (AID 1117346;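 active = compounds that lower survival of DLD-1 colon cancer cells in the luminescence readout, no cutoff given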). The note with it: DLD-1 viability, CellTiter-Glo luminescence; at 20 µM (top of the series).
Test [8] in a line: modulation of C. elegans fzo-1 (AID 1259413).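 Also: fzo-1 mutant C. elegans worms in liquid wells.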 The note with it: C. elegans fzo-1 modulator screen, mean read-out; stronger effect = higher value.
Test [9] in a line: differential killing of epithelial or mesenchymal cells, primary screen, imaging, PC-3E GFP, TEM4-18 mCherry, co-culture (AID 1345086;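 active = compounds killing one labelled cell type while sparing the other, by normalised counts and ratio limits, not self-fluorescent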;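 as to all read-outs here: cells exposed to compound for 72 h before imaging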;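 as to red/green cell ratio (normalised): normalised mesenchymal count divided by normalised epithelial count so high means epithelial killing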). The note with it: imaging cell counts, at 1 µM; for red/green cell ratio (normalised): actives lie on both sides, counts scaled to control wells, 1 = unselective.
The test system of test [10] is Aerobactin synthetase IucA (Klebsiella pneumoniae). Put plainly: IucA aerobactin synthetase inhibitors, biochemical, Tocris library, absorbance (AID 1345561).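 Also: 100% = enzyme without compound and 0% = no enzyme.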 The note with it: purified IucA enzyme assay, absorbance (OD) read-out; stronger effect = lower value;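 tested at 8 µM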.
The mark [11] stands for this setting: measured here: epithelial PC-3E GFP cell survival.
Setting [12] is: measured here: mesenchymal TEM4-18 mCherry cell survival.

Activity calls are given as the source filed them. Unless noted, no rule for the calls is given here.

For orientation: remaining activity means the signal under treatment as a percentage of the control signal.

Regarding `CN1CCN(C2=Nc3cc(F)ccc3Cc3ccccc32)CC1`, the insulin secretion stimulation in test [1] is 3.3% (inactive). In test [2], the viability decrease was 12.5% (inactive). In [3], the tube area decrease was 13% (inactive). In test [4], the GLP1 secretion stimulation is 8% (inactive). Also, the inhibition of viability in test [5] was 37.7% (inactive). Moreover, the viability decrease (inhibition) is 26.9% (inactive) in [6] and -2.4% (inactive) in test [7]. Besides, the mean signal in [8] was 248 (inactive).
In the case of `COc1cc2c(cc1OC)C(=O)C(CC1CCN(Cc3ccccc3)CC1)C2` (stereo not given), the insulin secretion stimulation in [1] was 1.25% (inactive). Further, in test [2], the viability decrease is 22.6% (inactive). In addition, in test [3], the tube area decrease was 17.7% (inactive). In addition, the GLP1 secretion stimulation in test [4] is 6.3% (inactive). The inhibition of viability in test [5] was 49.6% (inactive). The viability decrease (inhibition) is 69.8% (active) in [6] and 38.5% (inactive) in test [7]. The mean signal in test [8] is 214 (inactive). Further, in [9], the red/green cell ratio (normalised) is 1.04 (inactive). The results for the normalised cell number in [9] (setting [11]) and in [9] (setting [12]) were 1.04 and 1.09, respectively.
Consider `COc1cc(C(=O)NC2CCCNC2)cc(OC)c1OC` (stereo not given), for which the insulin secretion stimulation in [1] was 1.6% (inactive). For the same compound, in test [2], the viability decrease is -5.2% (inactive). The tube area decrease in test [3] is 0.1% (inactive). In addition, the GLP1 secretion stimulation in test [4] was 3.3% (inactive). The inhibition of viability in test [5] is 0.8% (inactive). Further, the viability decrease (inhibition) in test [6] is 37.5% (inactive); in test [7], 15.8% (inactive). The mean signal in [8] was 236 (inactive).
Regarding `CCOC(=O)C1=C(C)NC(C)=C(C(=O)OC)C1c1cccc(Cl)c1Cl` (stereo not given), the insulin secretion stimulation in test [1] is 3.1% (inactive). Besides, the viability decrease in test [2] was 113% (active). Moreover, the tube area decrease in test [3] is 58.1% (active). For the same compound, in [4], the GLP1 secretion stimulation was 5.3% (inactive). Besides, the inhibition of viability in test [5] is 110% (active). Besides, the figures for the viability decrease (inhibition) in test [6] and in test [7] were 139% (active) and 95.6% (active), respectively. For the same compound, in test [8], the mean signal is 217 (inactive). Also, the red/green cell ratio (normalised) in [9] was 1.08 (inactive). Also, the normalised cell number in test [9] (setting [11]) turned out to be 1.11; in test [9] (setting [12]), 1.2.
Consider `CC1(C)S[C@@H]2[C@H](N=CN3CCCCCC3)C(=O)N2[C@H]1C(=O)O`, for which the insulin secretion stimulation in [1] is -1.6% (inactive). Further, the viability decrease in test [2] was -5.75% (inactive). In [3], the tube area decrease was 4.4% (inactive). Moreover, the GLP1 secretion stimulation in test [4] is -0.7% (inactive). In test [5], the inhibition of viability was 15.1% (inactive). The values for the viability decrease (inhibition) in test [6] and in test [7] were -20.4% (inactive) and -12.8% (inactive), respectively. The mean signal in test [8] is 245 (inactive).
For the compound `CC(C)(C)C(O)/C=C/c1ccc2c(c1)OCO2` (stereo not given), the insulin secretion stimulation in test [1] is -1.1% (inactive). In addition, the viability decrease in test [2] was -4.45% (inactive). In addition, in [3], the tube area decrease was -6.4% (inactive). In addition, the GLP1 secretion stimulation in test [4] was 1.9% (inactive). Moreover, the inhibition of viability in [5] is 11.7% (inactive). The viability decrease (inhibition) was -0.9% (inactive) in test [6] and -1.3% (inactive) in test [7]. Further, in test [8], the mean signal was 280 (inactive).
Take `CC[N+](C)(CC)CCOC(=O)C(O)(c1ccccc1)C1CCCCC1` (stereo not given): the insulin secretion stimulation in test [1] is -1.5% (inactive). Further, the viability decrease in test [2] was -16.6% (inactive). The tube area decrease in [3] is -4.7% (inactive). Besides, the GLP1 secretion stimulation in [4] was -3.3% (inactive). In addition, the inhibition of viability in test [5] is 0.4% (inactive). Further, the viability decrease (inhibition) in [6] was 0.8% (inactive); in test [7], -8.3% (inactive). Moreover, the mean signal in test [8] was 260 (inactive). The red/green cell ratio (normalised) in test [9] is 0.95 (inactive). The normalised cell number in [9] (setting [11]) is 1.13; in test [9] (setting [12]), 1.07.
With `CC(C)(O)c1ccccc1CC[C@@H](SCC1(CC(=O)O)CC1)c1cccc(/C=C/c2ccc3ccc(Cl)cc3n2)c1`, in test [1], the insulin secretion stimulation is 1.4% (inactive). Also, in [2], the viability decrease is 111% (active). The tube area decrease in test [3] is -7.2% (inactive). Further, the GLP1 secretion stimulation in test [4] is 80.8% (active). Besides, the inhibition of viability in [5] was 114% (active). Also, the values for the viability decrease (inhibition) in [6] and in test [7] were 133% (active) and 102% (active), respectively. Besides, the mean signal in [8] was 259 (inactive).
For the compound `OCc1cc(C(O)CNCCCCCCOCCCCc2ccccc2)ccc1O` (stereo not given), the insulin secretion stimulation in test [1] was 0.4% (inactive). Besides, the viability decrease in [2] is -73.1% (inactive). Also, the tube area decrease in test [3] was 27.2% (inactive). The GLP1 secretion stimulation in test [4] was -0.4% (inactive). Besides, the inhibition of viability in test [5] was 44.6% (inactive). The viability decrease (inhibition) in [6] was 46.4% (inactive); in test [7], 37.8% (inactive). Also, the mean signal in [8] was 253 (inactive). For the same compound, in test [9], the red/green cell ratio (normalised) is 1.18 (inactive). For the same compound, the values for the normalised cell number in test [9] (setting [11]) and in [9] (setting [12]) were 0.82 and 0.97, respectively. In addition, in test [10], the remaining activity is 115% (inactive).

The values above are taken from PubChem BioAssay.
